{"source": "the supplement of paper PMC10338343", "note": "± gives the standard deviation.", "data": [{"system": "MILI (PIWIL2) piRISC loaded with piRNA #1 (26 nt)", "experiment": "pre-steady-state target cleavage rate (min^-1); guide: piRNA #1 5'p-UGAGGUAGUAGGUUGUAUAGUAUCCA; MIWI and MILI are mouse PIWI proteins and EfPiwi is from a freshwater sponge; tags in brackets are library labels; higher = faster piRNA-guided slicing of the target", "conditions": "auxiliary factor: 500 nM mouse GTSF1", "outline": "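Cleave-'n-Seq: 1 nM active affinity-purified piRISC with one synthetic guide and 0.1 nM transcribed, DNA-blocked target RNA library were mixed, with or without 500 nM GTSF1 partner protein, in HEPES–potassium acetate buffer at 33 °C for 0–8 or 0–960 min. Uncleaved targets were sequenced and normalised to depth and to weakly complementary targets, three trials were pooled, and k3 was capped at 0.0001 min^-1. The pre-steady-state cleavage rate was fitted […].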", "values": [{"sequence": "GGAGACCAUACUAUUCAACCUACAACCUCA", "pre-steady-state target cleavage rate": "0.185 ± 0.021"}, {"sequence": "GGAGACGAUACUAAACAACCUACAACCUCA", "pre-steady-state target cleavage rate": "0.116 ± 0.013"}, {"sequence": "GGAGACCUUACUAUACGACCUACUACCUCA", "pre-steady-state target cleavage rate": "0.0683 ± 0.0088"}, {"sequence": "GGAGACCUAUCUUAACAACCUACUACCUCA", "pre-steady-state target cleavage rate": "0.0183 ± 0.0045"}, {"sequence": "GGAGACCUAUGAAUACAAGCUACUACCUCA", "pre-steady-state target cleavage rate": "0.0349 ± 0.0069"}, {"sequence": "GGAGACCUAUCUAAACAACCUUCUACCUCA", "pre-steady-state target cleavage rate": "0.00634 ± 0.0024"}, {"sequence": "GGAGACCUAUGUAUACAAGCUACUACCACA", "pre-steady-state target cleavage rate": "0.177 ± 0.017"}, {"sequence": "GGAGACCUAUGAUUACAACUUACUACCUCA", "pre-steady-state target cleavage rate": "0.00657 ± 0.0024"}, {"sequence": "GGAGAGGUUACUAUACAACCUACUACCUGA", "pre-steady-state target cleavage rate": "0.0157 ± 0.0052"}, {"sequence": "GGAGACCUAUGAAUACCAACCUACUACCUCA", "pre-steady-state target cleavage rate": "0.00269 ± 0.0026"}, {"sequence": "GGAGAGCAUACUAUACAACCUACUACGUCA", "pre-steady-state target cleavage rate": "0.112 ± 0.017"}, {"sequence": "GGAGACCUAUGAUAACAACCUACCACCUCA", "pre-steady-state target cleavage rate": "0.00342 ± 0.0032"}, {"sequence": "GGAGACCUAUGUUUACAACCUACAACCUCA", "pre-steady-state target cleavage rate": "0.0131 ± 0.0031"}, {"sequence": "GGAGACCUAUGUAUACAACCCACUACCUCA", "pre-steady-state target cleavage rate": "0.0101 ± 0.0034"}, {"sequence": "GGAGACGAUAGUAUACAACGUACUACCUCA", "pre-steady-state target cleavage rate": "0.0209 ± 0.0035"}, {"sequence": "GGAGACCUUACUAUACAACCAUACUACCUCA", "pre-steady-state target cleavage rate": "0.0055 ± 0.0037"}, {"sequence": "GGAGACCUAUGAUAUGUUGCUGACUACCUCA", "pre-steady-state target cleavage rate": "< 0.0001"}, {"sequence": "GGAGACCUAUGAUAUGAACGAACUACCUCA", "pre-steady-state target cleavage rate": "< 0.0001"}, {"sequence": "GGAGACCUAUGUAUAUAACCUACUACCUCA", "pre-steady-state target cleavage rate": "0.0579 ± 0.0076"}, {"sequence": "GGAGACCAUACAAUACAACCUACAACCUCA", "pre-steady-state target cleavage rate": "0.136 ± 0.014"}, {"sequence": "GGAGACCUAUGAUAUCAACCUACAACCUCA", "pre-steady-state target cleavage rate": "0.00288 ± 0.0026"}, {"sequence": "GGAGACCAUUCUAUACAACCAACUACCUCA", "pre-steady-state target cleavage rate": "0.0079 ± 0.0026"}, {"sequence": "GGAGACCUAUGAUAUGUUGCUACUACCUCU [g2:g11:cont:t1U]", "pre-steady-state target cleavage rate": "< 0.0001"}, {"sequence": "GGAGACCUUUCUAUACAACCUACUACGUCA", "pre-steady-state target cleavage rate": "0.0394 ± 0.0068"}, {"sequence": "GGAGACCAUACUAAACAACCUACUACCACA", "pre-steady-state target cleavage rate": "0.233 ± 0.026"}, {"sequence": "GGAGACCUAACUAUACAACUUACUACCUCA", "pre-steady-state target cleavage rate": "0.0179 ± 0.0043"}, {"sequence": "GGAGACCUUAGUAUACAACCUACUUCCUCA", "pre-steady-state target cleavage rate": "0.0515 ± 0.014"}, {"sequence": "GGAGACCUAUGAUAUCAACUCUACUACCUCA", "pre-steady-state target cleavage rate": "< 0.0001"}, {"sequence": "GGAGACCUAUCUAUACAACGUACAACCUCA", "pre-steady-state target cleavage rate": "0.0149 ± 0.0048"}, {"sequence": "GGAGAGGAUACUAUUGUACCUACUACCUCA", "pre-steady-state target cleavage rate": "0.131 ± 0.0096"}, {"sequence": "GGAGACCUAUCUAUACAACCAAGUACCUCA", "pre-steady-state target cleavage rate": "0.00317 ± 0.0031"}, {"sequence": "GGAGACCUUACUAUACAACCUACAUGCUCA", "pre-steady-state target cleavage rate": "0.0591 ± 0.012"}, {"sequence": "GGAGACCUAUGAAUACAACCUACCUACCUCA", "pre-steady-state target cleavage rate": "0.0088 ± 0.0035"}, {"sequence": "GGAGACCUAUGAAUACAACCUACUACCUCC [g2:g18:cont:t1C]", "pre-steady-state target cleavage rate": "0.0111 ± 0.0027"}, {"sequence": "GGAGACCUAUGAUUACAACCUACUACCUUCA", "pre-steady-state target cleavage rate": "0.00664 ± 0.0022"}, {"sequence": "GGAGACCUAUGAUUACAACCUACUACACUCA", "pre-steady-state target cleavage rate": "0.00616 ± 0.0025"}, {"sequence": "GGAGACCUAUCUAUACAACGAACUACCUCA", "pre-steady-state target cleavage rate": "0.00423 ± 0.0023"}, {"sequence": "GGAGACCUAUGAUAUGAACCUGCUACCUCA", "pre-steady-state target cleavage rate": "< 0.0001"}, {"sequence": "GGAGACGAUACAAUACAACGUACUACCUCA", "pre-steady-state target cleavage rate": "0.0185 ± 0.0029"}, {"sequence": "GGAGACCUAUCUAUACAUCCUACUACGUCA", "pre-steady-state target cleavage rate": "0.0773 ± 0.017"}]}]}
